Bioassay records (PubChem)
Shown are actives, neighbours in structure and some others; about 9.9% of the full set was active somewhere.
Tau fibril ThT: qHTS for Inhibitors of Tau Fibril Formation, Thioflavin T Binding. Microtubule-associated protein tau (Homo sapiens), P10636. recombinant tau K18 P301L, heparin-induced fibrillization, ThT fluorescence. Potency, µM (series often up to 57.4 µM), actives largely listed as inhibitors. 270,000 tested, 2.1% active; note: nearly all actives have a fitted effect of over 55% in size
Target sequence (P10636 561-689 P618L limits assumed): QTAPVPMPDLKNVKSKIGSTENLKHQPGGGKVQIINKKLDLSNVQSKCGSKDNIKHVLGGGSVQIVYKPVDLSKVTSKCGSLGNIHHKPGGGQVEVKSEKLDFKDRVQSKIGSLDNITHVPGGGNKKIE
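Heparin-induced fibrillization of the P301L-mutant K18 repeat-domain fragment of human tau was followed by ThT binding in quantitative high-throughput format.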
Tau fluor counter: Counterscreen qHTS for Inhibitors of Tau Fibril Formation, Fluorescence Polarization. tau K18 P301L (four-repeat tau fragment) Alexa594 fluorescence, heparin fibrillization. Potency, µM (titrated, usually from 57.7 µM). 280,000 tested, 0.93% active. AID 1463, 2008; note: nearly all actives have a fitted effect of over 55% in size
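Human K18 P301L tau (15 uM unlabeled plus 0.24 uM Alexa 594-labeled, final) in 100 mM sodium acetate pH 7 was mixed with compound and 20 uM heparin and incubated 6 hr at 37 C.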
KDM4E inh: qHTS Assay for Inhibitors of Human Jumonji Domain Containing 2E (JMJD2E). JMJD2E catalytic domain, FDH-coupled NADH fluorescence (FDH is formaldehyde dehydrogenase). Potency, µM (doses to about 57.1 µM), most hits filed as inhibitors. Lysine-specific demethylase 4E (Homo sapiens), B2RXH2. 230,000 tested, 1.6% active; active = well fitted inhibition curve with a large enough effect, not every such curve was filed as active; inconclusive = small, poorly fitted or top-dose-only effect, or another doubt; inactive = no such curve, though single readings can be large or run the other way; note: nearly all actives have a fitted effect of over 50% in size
Target sequence (B2RXH2 1-337 limits assumed): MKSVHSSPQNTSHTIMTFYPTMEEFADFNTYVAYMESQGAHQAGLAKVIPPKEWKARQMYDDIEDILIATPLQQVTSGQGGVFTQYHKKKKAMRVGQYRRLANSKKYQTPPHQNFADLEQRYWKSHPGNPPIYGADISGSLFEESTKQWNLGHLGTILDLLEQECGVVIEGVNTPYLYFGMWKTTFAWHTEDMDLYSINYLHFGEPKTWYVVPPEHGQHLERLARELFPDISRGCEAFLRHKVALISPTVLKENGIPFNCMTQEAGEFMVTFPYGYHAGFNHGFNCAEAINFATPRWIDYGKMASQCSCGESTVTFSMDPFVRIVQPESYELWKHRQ
Tau FP inhib: qHTS for Inhibitors of Tau Fibril Formation, Fluorescence Polarization. Microtubule-associated protein tau (Homo sapiens), P10636. K18 P301L tau heparin fibrillization, Alexa594 FP, 6 h. Potency, µM (titrated, usually from 57.7 µM), hits mostly inhibitors. 280,000 tested, 0.39% active; note: nearly all actives have a fitted effect of over 55% in size
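Human K18 P301L fragment (15 uM unlabeled plus 0.24 uM Alexa 594-labeled) in 100 mM sodium acetate pH 7 with compound, aggregation induced by 20 uM heparin for 6 hr at 37 C. ThT (30 uM) added for 1 hr, then Alexa 594 FP read.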
HPGD inh: qHTS Assay for Inhibitors of HPGD (15-Hydroxyprostaglandin Dehydrogenase); 15-hydroxyprostaglandin dehydrogenase [NAD(+)] (Homo sapiens), P15428; AID 894, 2007; 150,000 tested, 4.3% active; purified HPGD, NADH fluorescence kinetic, PGE2 substrate; Potency, µM, actives largely listed as inhibitors; active = well fitted inhibition curve with a large enough effect, not every such curve was filed as active; inconclusive = small, poorly fitted or top-dose-only effect, or another doubt; inactive = no such curve, though single readings can be large or run the other way
Target sequence (P15428 whole entry, looked up): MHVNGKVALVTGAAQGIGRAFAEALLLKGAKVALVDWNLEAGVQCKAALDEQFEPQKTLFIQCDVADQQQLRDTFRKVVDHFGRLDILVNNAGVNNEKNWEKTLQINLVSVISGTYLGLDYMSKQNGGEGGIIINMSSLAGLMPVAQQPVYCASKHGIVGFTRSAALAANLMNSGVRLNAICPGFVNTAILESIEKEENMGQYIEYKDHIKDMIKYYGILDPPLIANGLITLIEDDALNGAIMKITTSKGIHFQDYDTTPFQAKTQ
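20 nM HPGD preincubated 15 min at room temperature with compound in 50 mM Tris-HCl pH 8, 0.01% Tween 20. Started with 1 mM NAD+ and 30 uM prostaglandin E2; NADH fluorescence (360/450 nm) read 5 times over 30-s intervals, last minus first.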
ALDH1A1 inh: qHTS Assay for Inhibitors of Aldehyde Dehydrogenase 1 (ALDH1A1); Purified ALDH1A1, NADH fluorescence, propionaldehyde substrate; 220,000 tested, 7.3% active; Aldehyde dehydrogenase 1A1 (Homo sapiens), P00352; AID 1030, 2008; Potency, µM (series often up to 75.3 µM), actives largely listed as inhibitors; active = well fitted inhibition curve with a large enough effect, not every such curve was filed as active; inconclusive = small, poorly fitted or top-dose-only effect, or another doubt; inactive = no such curve, though single readings can be large or run the other way
Large screens that a line does not name were inactive; ! = repeats disagree; [ ] = remark or other dose. Unless noted, calls come from the whole dose curve; as a rule, active = well fitted curve in the direction sought with a large enough effect; inconclusive = small, poorly fitted or top-dose-only effect, or another doubt; inactive = no such curve, though single readings can be large; an effect the other way counts as inactive or inconclusive.

CN(C)CCN1C(=O)C(=O)/C(=C(/O)c2ccccc2)C1c1ccccc1F (stereo unspecified)	KDM4E inh inconclusive, ALDH1A1 inh 17.8µM
Cc1cc(/C=C2\Cc3ccccc3C2=O)c(C)n1-c1ccccc1	Tau fibril ThT inconclusive, KDM4E inh inconclusive, HPGD inh inconclusive, ALDH1A1 inh 7.9µM
Cc1cc(C)n(-c2ncc3c(n2)N(CCO)CCOC3=O)n1	KDM4E inh inconclusive (no result: HPGD inh)
COc1ccccc1NC(=O)CSC1CC(=O)N(c2ccc3c(c2)OCO3)C1=O (stereo unspecified)	Tau fibril ThT inconclusive, ALDH1A1 inh 0.562µM
O=C1OC2(CCCCC2)OC(=O)C1=CNc1ccc2c(c1)OCO2	ALDH1A1 inh 0.891µM
CCC(C)C(=O)Nc1nc(C)c(-c2csc(Nc3ccc(Cl)cc3)n2)s1 (stereo unspecified)	Tau fibril ThT inconclusive, Tau fluor counter 14µM[quencher], HPGD inh inconclusive, ALDH1A1 inh 22µM
COc1ccc(-c2noc(CSCC(=O)Nc3cc(OC)c(OC)c(OC)c3)n2)cc1OC	none (no result: KDM4E inh, HPGD inh, ALDH1A1 inh)
Cc1cc(C)c2c(=O)cc(C(=O)Nc3sc4c(c3C(=O)NCc3ccccc3)CCCC4)oc2c1	none (no result: KDM4E inh, HPGD inh, ALDH1A1 inh)
O=C(CCn1c(=O)oc2ccccc21)NCc1ccc2c(c1)OCO2	ALDH1A1 inh 16µM
O=C1CC(N2CCC(c3nc4ccccc4[nH]3)CC2)C(=O)N1c1cccc(F)c1 (stereo unspecified)	ALDH1A1 inh 11µM (no result: HPGD inh)
Nc1nc(-c2ccccc2)c(N=Nc2cccnc2)s1	Tau fibril ThT 2.8µM, Tau fluor counter inconclusive, ALDH1A1 inh 20µM (no result: HPGD inh)
COc1ccccc1NC(=O)CSc1nc2ccccc2c2nc(-c3ccccc3)nn12	none (no result: KDM4E inh, HPGD inh, ALDH1A1 inh)
O=C(N/N=C/c1cc([N+](=O)[O-])ccc1O)C12CC3CC(CC(C3)C1)C2	KDM4E inh inconclusive, ALDH1A1 inh 0.891µM (no result: HPGD inh)
COc1ccc(C(C)=O)cc1CSc1nnc(-c2ccncc2)n1C	none (no result: HPGD inh)
COc1cc([C@@H]2Oc3cc([C@H]4Oc5cc(O)cc(O)c5C(=O)[C@H]4O)ccc3O[C@H]2CO)ccc1O	Tau fibril ThT inconclusive, Tau fluor counter inconclusive, KDM4E inh 28µM, HPGD inh 35µM, ALDH1A1 inh inconclusive
COc1cc(C(=S)N2CCCC2)cc(OC)c1O	HPGD inh 20µM
C#CCOC(=O)CCC(=O)NCCc1ccccc1	ALDH1A1 inh 10µM
O=C(c1ccccc1)N1CCC(c2nc3c(nnn3Cc3ccco3)c(=O)[nH]2)CC1	HPGD inh 14µM
Cc1ccc(NC(=O)c2ccc(CSc3ccccn3)cc2)c(O)c1	Tau fibril ThT inconclusive, Tau fluor counter 18µM[quencher] (no result: HPGD inh)
COc1ccccc1CNc1ccc(-c2nc(C(C)C)no2)cc1[N+](=O)[O-]	none (no result: KDM4E inh, HPGD inh, ALDH1A1 inh)
O=C(Nc1ccc(N2CCN(C(=O)c3ccccc3)CC2)c(Cl)c1)c1ccc(Br)o1	Tau fibril ThT inconclusive, Tau fluor counter inconclusive, KDM4E inh inconclusive, HPGD inh inconclusive, ALDH1A1 inh inconclusive
O=C(Cn1c(Cc2ccccc2)nc2ccccc21)NCc1ccc2c(c1)OCO2	ALDH1A1 inh 16µM
CC1=C([N+](=O)[O-])C(c2cccc(Br)c2)C2=C(N1)c1ccccc1C2=O (stereo unspecified)	Tau fibril ThT 16µM, Tau fluor counter 14µM[quencher], Tau FP inhib inconclusive, HPGD inh 16µM, ALDH1A1 inh inconclusive
N#CCSc1nc2ccccc2c(=O)n1CCCC(=O)NCC1CCCO1 (stereo unspecified)	ALDH1A1 inh 28µM (no result: HPGD inh)
O=S(=O)(NCCSCc1ccc(Cl)cc1Cl)c1ccc2c(c1)OCCO2	Tau fluor counter inconclusive, ALDH1A1 inh inconclusive
CCN(CC)S(=O)(=O)c1cc(NC(=O)COC(=O)Cn2cnc3ccccc32)ccc1C	ALDH1A1 inh 20µM
O=c1[nH]c(SCc2nc3c(cnn3-c3ccccc3)c(=O)[nH]2)nc2ccccc12	Tau FP inhib inconclusive, HPGD inh 0.794µM, ALDH1A1 inh inconclusive
CCc1ccc2[nH]c(=O)c(CN(Cc3nnnn3C3CCCC3)C3CCCCC3)cc2c1	Tau fibril ThT inconclusive, KDM4E inh inconclusive, ALDH1A1 inh 14µM
C=CCNC(=O)N1CCc2nc(-c3ccc(OC)cc3C)c3c(c2C1)CO[C@@H](c1ccccc1)C3	ALDH1A1 inh inconclusive
CN1C(=O)CC(N2CCC(c3nc4ccccc4[nH]3)CC2)C1=O (stereo unspecified)	none
Cc1ccc(C)c(NS(=O)(=O)c2cc3c(cc2C)n(C)c(=O)c(=O)n3C)c1	none (no result: KDM4E inh, HPGD inh, ALDH1A1 inh)
CCOc1ccccc1-c1nn2c(Cc3ccccc3)nnc2s1	Tau fibril ThT inconclusive, KDM4E inh inconclusive, HPGD inh inconclusive, ALDH1A1 inh inconclusive
O=C(Nc1cccc(S(=O)(=O)N2CCCCCC2)c1)c1cc(=O)c2ccccc2o1	Tau fluor counter 14.1µM[quencher], Tau FP inhib inconclusive, ALDH1A1 inh 11.2µM (no result: HPGD inh)
CCOC(=O)C1CCCN(C(=S)Nc2ccc(OC)cc2)C1 (stereo unspecified)	none (no result: HPGD inh)
O=C1CC2(CCCC2)CC(=O)N1c1ccccc1	none (no result: HPGD inh)
COCCn1c(=O)[nH]c2cc(C(=O)NCC3CCCO3)ccc2c1=O (stereo unspecified)	KDM4E inh inconclusive, HPGD inh inconclusive, ALDH1A1 inh inconclusive
Cc1cccc(N2C(=O)CC(N3CCN(C(=O)c4ccccc4)CC3)C2=O)c1 (stereo unspecified)	ALDH1A1 inh 25µM
O=C(CN1CCOCCOCCOCC1)Nc1ccccc1	ALDH1A1 inh inconclusive
COc1ccc(Nc2nc3ccccc3nc2NS(=O)(=O)c2cccs2)cc1	Tau fibril ThT 14.1µM, Tau fluor counter inconclusive, KDM4E inh inconclusive
CCOC(=O)c1c(NC(=O)CCCOc2ccc(C(C)(C)C)cc2)sc2c1CCC2	Tau fibril ThT inconclusive (no result: KDM4E inh, HPGD inh, ALDH1A1 inh)
O=C1C2C3C=CC(C4CC34)C2C(=O)N1/N=C/c1ccc(-c2ccc([N+](=O)[O-])cc2)o1 (stereo unspecified)	Tau fibril ThT inconclusive (no result: HPGD inh)
CCCCC/C=C\C/C=C\C/C=C\C=C\C(O)CCCC(=O)O (stereo unspecified)	none
CCOC(=O)c1ccc(Nc2cc(C)nc(-c3ccccc3O)n2)cc1	Tau fibril ThT inconclusive, Tau fluor counter inconclusive, Tau FP inhib 10µM, HPGD inh inconclusive
Nc1nsc2ccccc12	Tau fibril ThT 12.6µM, KDM4E inh inconclusive, Tau FP inhib inconclusive, ALDH1A1 inh inconclusive
Cc1cc(C)n2nc(CNC(=O)c3ccc(Cl)cc3)nc2n1	none (no result: KDM4E inh, HPGD inh, ALDH1A1 inh)
CC1CCc2nc(NC(=O)C3CCCO3)sc2C1 (stereo unspecified)	Tau fibril ThT inconclusive, ALDH1A1 inh 20µM
COCOc1ccc(Br)cc1C(=O)/C=C\c1ccc2c(c1)OCO2	none (no result: KDM4E inh, HPGD inh)
